Screening results: PubChem, several laboratories
CRFBP-R2 block: CRF-BP/CRF-R2 complex antagonism | HEK293 CRF-R2/CRF-BP, CRF-induced calcium fluorescence | inhibition, % at 11.8 µM | 350,000 tested, 0.59% active | AID 588475;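 active means inhibition of the ligand-induced calcium signal above about 50% at the single tested concentration, limit read from the data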
MEKK2 WT-MEK5: raises or lowers MEK5 binding to wildtype human MEKK2 PB1 domain. bead flow cytometry, Alexa488-MEK5 binding to MEKK2 WT; actives lie on both sides. binding response (% of control), % at 10 µM. 290,000 tested, 1.1% active. AID 1531; in the data active means binding response below about 67% or above about 130%; inconclusive means no clear call, values can overlap the other calls; inactive means in between
CRFBP-R2 agonist: agonists of human CRF-binding protein/CRF-R2 receptor complex; HEK293 CRF-R2/CRF-BP, calcium dye fluorescence (FLIPR); percent of saturating CRF peptide response; activation, % at 13.2 µM; 350,000 tested, 0.46% active; AID 588473;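 active means activation of at least 50%, plus an integration ratio under a set limit after plate pattern correction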
MEKK3 PB1 HTS: modulators (inhibitors or enhancers) of MEK5 binding to human MEKK3 PB1 domain. binding response (% of control), % at 10 µM. AID 1529. 290,000 tested, 1.4% active. bead-based flow cytometry, Alexa488-MEK5 binding to MEKK3; actives lie on both sides; 0 = blocked by unlabeled MEK5, 100 = vehicle;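 active means binding response more than 3 SD above or below the average of its plate-row segment, actives on both sides; inconclusive means wells at one plate position flagged as instrument error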;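 further: Alexa488 bead fluorescence after subtracting the streptavidin-only scavenger bead signal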
ABCB6 inh MLPCN: blocks the human ABCB6 transporter | Q9NP58 | K562-ABCB6 porphyrin accumulation, flow cytometry, 1 h; hits give low values | fluorescence ratio to DMSO, % at 10 µM | 360,000 tested, 0.19% active;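 active means fluorescence ratio to DMSO below 75%, the collection mean minus 3 SD; inconclusive means too few cells collected in the well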;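 further: signal is porphyrin accumulated inside mitochondria; lower ratio means ABCB6 inhibition with less porphyrin fluorescence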
Target sequence (Q9NP58 whole entry, looked up): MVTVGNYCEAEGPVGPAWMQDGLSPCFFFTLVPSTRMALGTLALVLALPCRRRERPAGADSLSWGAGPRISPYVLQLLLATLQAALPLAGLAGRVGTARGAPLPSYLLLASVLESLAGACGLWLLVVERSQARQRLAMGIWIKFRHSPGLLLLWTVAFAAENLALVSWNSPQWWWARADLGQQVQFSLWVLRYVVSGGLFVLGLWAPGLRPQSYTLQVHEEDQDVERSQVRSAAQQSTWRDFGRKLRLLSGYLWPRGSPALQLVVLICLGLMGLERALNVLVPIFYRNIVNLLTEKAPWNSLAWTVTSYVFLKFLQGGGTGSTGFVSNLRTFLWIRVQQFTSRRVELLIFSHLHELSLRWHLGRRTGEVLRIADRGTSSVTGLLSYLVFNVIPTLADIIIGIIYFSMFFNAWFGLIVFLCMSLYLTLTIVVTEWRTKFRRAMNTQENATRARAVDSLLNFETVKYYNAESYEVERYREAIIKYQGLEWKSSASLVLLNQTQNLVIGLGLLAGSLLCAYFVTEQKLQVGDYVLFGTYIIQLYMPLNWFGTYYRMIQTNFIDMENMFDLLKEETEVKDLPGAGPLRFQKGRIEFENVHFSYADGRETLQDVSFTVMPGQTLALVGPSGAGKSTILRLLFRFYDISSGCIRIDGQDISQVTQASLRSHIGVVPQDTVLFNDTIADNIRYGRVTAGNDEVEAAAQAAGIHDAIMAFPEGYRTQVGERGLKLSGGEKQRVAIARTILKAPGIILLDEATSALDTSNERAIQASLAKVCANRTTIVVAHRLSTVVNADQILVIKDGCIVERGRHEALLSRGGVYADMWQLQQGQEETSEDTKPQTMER
MEKK2 mut-MEK5: signal of MEK5 binding to mutant human MEKK2 PB1 domain | bead flow cytometry, Alexa488-MEK5 binding to MEKK2 mutant | percent response, % at 10 µM | 290,000 tested, 0.35% active | AID 1530; in the data active means percent response above about 24%, passing the limit was not always enough
Numbers stand for hits; – = inactive; ? = inconclusive; · = no result given; [ ] = another dose, or the depositor's remark. Rows were chosen to be rich in hits. Some 2.9% of all compounds tested hit in one or more screens of this group.

SMILES | CRFBP-R2 block | MEKK2 WT-MEK5 | CRFBP-R2 agonist | MEKK3 PB1 HTS | ABCB6 inh MLPCN | MEKK2 mut-MEK5
Cc1c(C(=O)NCc2cccnc2)oc2ccccc12 | 62 | – | – | – | – | –
O=C1C(Cl)=C(Nc2ccc(O)cc2)C(=O)c2ccccc21 | 86.5 | – | – | – | 66.0 | –
O=C(CN1C(=O)c2ccccc2S1(=O)=O)NC1CCCCCC1 | – | – | – | – | – | –
N=C1/C(=C\c2coc3ccccc3c2=O)C(=O)N=C2SC=CN12 | – | – | 180.6 | – | – | –
O=C(Nc1ccccc1N1CCOCC1)c1cccc(Oc2ccccc2)c1 | – | – | – | – | – | –
CCC1=NN(C(=O)c2cccnc2)C(O)(C(F)(F)F)C1 (stereo not drawn) | – | – | – | – | – | –
CC1(C(=O)NS(=O)(=O)c2cccc(C#N)c2)CCN1C(=O)Cc1ccc(-c2ccccc2)cc1 (stereo not drawn) | · | · | · | · | – | ·
Cc1cc(C)cc(NC(=O)Cn2nnc(C(=O)NCc3ccc(F)cc3)c2N)c1 | 76 | – | – | – | – | –
O=C(C1=C(O)C(=O)N(c2nccs2)C1c1ccccc1)c1cc2ccccc2o1 (stereo not drawn) | – | – | 168 | – | – | –
CCc1cc(CNC(=O)c2ccc(OC3CCN(CCc4ccccc4)CC3)cc2)on1 | – | – | – | – | – | –
CCOc1nc(C)ccc1-c1noc(-c2ccco2)n1 | – | – | – | – | – | –
CN(C)c1ccc(S(=O)(=O)N2CCCCC2)cc1NC(=O)CCNC(=O)c1ccc(Cl)cc1 | – | · | – | · | – | ·
FC(F)(F)c1cnc(NNC(=S)Nc2ccccc2Cl)c(Cl)c1 | – | – | 89 | – | – | –
CN(N=Nc1ccc([N+](=O)[O-])cc1)c1ccccc1 | – | – | 84 | – | – | –
Cn1c(SCC(=O)N/N=C/c2cccs2)nc2ccccc21 | – | – | – | – | – | –
CC1=C(C(=O)OC(C)C)C(c2cccs2)N2C(=O)C(C)SC2=N1 (stereo not drawn) | 50 | – | – | – | – | –
CCOC(=O)c1cccc(NS(=O)(=O)Cc2ccccc2)c1 | 149 | – | – | – | – | –
COC(=O)c1ccc(N2CCN(C)CC2)c(NC(=O)c2sc3ccccc3c2Cl)c1 | – | 172.0 | – | – | – | –
COCCOC(=O)/C(=C/c1ccc(OC(=O)c2ccccc2)cc1)C(C)=O | – | 4.0 | 57 | – | – | –
Cc1ccc(C(c2sc3ncnn3c2O)N2CCC(C)CC2)cc1 (stereo not drawn) | – | – | – | – | – | –
COc1ccc(NC(=O)C(c2cc3c(cc2[N+](=O)[O-])OCO3)N(C)c2ccccc2)cc1 (stereo not drawn) | – | – | 90 | – | – | –
COc1ccccc1N1CCN(C2CCCN(S(=O)(=O)c3ccccc3)C2)CC1 (stereo not drawn) | – | – | – | – | – | –
COC(=O)[C@@H](NCc1cccc(CN([C@H](C(=O)OC)C(C)C)S(C)(=O)=O)c1)C(C)C | – | – | – | – | – | –
O=C(Nc1ccccc1)c1sccc1Oc1ccc([N+](=O)[O-])cc1F | 64 | – | – | – | – | –
Cc1nnc(SCC(=O)N(C)c2c(N)n(Cc3ccccc3)c(=O)[nH]c2=O)n1Cc1ccccc1 | 81 | – | – | – | – | –
SMILES | CRFBP-R2 block | MEKK2 WT-MEK5 | CRFBP-R2 agonist | MEKK3 PB1 HTS | ABCB6 inh MLPCN | MEKK2 mut-MEK5
CCOC(=O)Sc1nc2ncncc2[nH]1 | – | · | – | · | – | ·
CC(C)(C)n1nc2c(c1NC(=O)Cc1ccccc1)CS(=O)(=O)C2 | 55 | – | – | – | – | –
CCOc1cccc2sc(N(CCCN(C)C)C(=O)c3ccc(S(=O)(=O)N(C)Cc4ccccc4)cc3)nc12 | – | 233.0 | – | – | – | 62.0
O=C(CNC(=S)NC(=O)c1ccccc1Br)c1ccccc1 | – | – | – | – | – | –
O=C(CC(Sc1ccc(Br)cc1)C(=O)O)c1ccc(F)cc1 (stereo not drawn) | – | – | – | – | – | –
CCC(=O)Nc1cc(Cl)ccc1N1CCN(C(=O)CC)CC1 | 81 | – | – | – | – | –
COc1ccc(C2Nc3ccccc3C(=O)N2c2ccccc2)cc1CSc1ccccn1 (stereo not drawn) | 58 | – | – | – | – | –
N#Cc1c(N)n(-c2cccc(C(=O)O)c2)c2nc3ccccc3nc12 | 57 | – | – | – | – | –
Clc1ccccc1NN(Cc1ccncc1)c1ccccc1Cl | 53 | · | – | · | – | ·
CC(OC(=O)CNC(=O)c1ccc(Cl)c(Cl)c1)C(=O)N1CCOCC1 (stereo not drawn) | – | · | – | · | – | ·
COc1ccc(C2=NN(C(=O)CSc3ncccn3)C(c3cccc(OC)c3OC)C2)cc1 (stereo not drawn) | – | -7.0 | – | – | – | –
Cc1ccc(-c2cn3nc(-c4ccccc4)c(-c4ccccc4)nc3n2)cc1 | – | – | – | – | – | –
CCN(CC)c1ccc(/C=C/c2cc(-c3ccccc3)c3ccccc3n2)cc1 | – | – | 67.0 | 74.0[inhibitor] | – | –
CCOC(=O)c1c(C)[nH]c(C)c1S(=O)(=O)N(C)CC(=O)N(C)Cc1ccccc1 | – | – | – | – | – | –
CCCOc1ccc(-c2c(C(=O)N/N=C/C3CCCCC3)nnn2-c2nonc2N)cc1 | – | – | – | – | – | –
CC(C)N(C(=O)[C@H]1C[C@H](CC(=O)NCc2ccco2)C(=O)N2CCc3c([nH]c4ccc(Cl)cc34)[C@]12C)C(C)C | – | · | – | · | – | ·
COc1cc(N2CCCC2)c(OC)cc1/C=C1/NC(=S)NC1=O | – | – | 177.7 | – | – | –
Cc1ccc(NC(=O)CO/N=C(\N)c2nonc2N)cc1 | – | – | – | – | – | –
N#C/C(=C\c1ccccc1[N+](=O)[O-])C(=O)NCc1ccccc1 | – | – | – | – | – | –
CC(C)CN(CCCNC(=O)CN1C(=O)COc2ccc(S(=O)(=O)N3CCOCC3)cc21)CC(C)C | – | – | – | – | – | –
CCCN1C(=O)/C(=C/c2ccc(C)s2)SC1=Nc1ccc(OC)cc1 | – | – | – | – | – | –
CC12CCCCN1CCCc1c2[nH]c2ccccc12 (stereo not drawn) | – | – | 50 | – | – | –
COCC(=O)N1C[C@H]2CON(C)[C@H]2C[C@H]1c1cccc(-c2ccccc2)c1 | – | · | – | · | – | ·
C=CCn1c(=S)[nH]c2nc3c(cc2c1=O)CCCC3 | – | – | – | – | 70 | –
CCc1ccc(NC(=O)CSc2nnc(CNC(=O)c3ccc(OC)cc3)o2)cc1 | – | – | – | – | – | –
